High-throughput results deposited in PubChem BioAssay by several laboratories.
An excerpt weighted towards active compounds, which were near 3.2% of everything screened.
Dyrk1A ADPGlo: Dyrk1A (rat) kinase inhibition. Q63470. ADP-Glo luminescence, NFATc1 peptide. inhibition, % at 12.5 µM. 310,000 tested, 0.43% active. AID 504441; in the data active = inhibition above about 50%
dFosB activator: mouse delta FosB homodimer activation; P13346; purified delta FosB, TAMRA-CDK5 oligo fluorescence polarization; percent of positive-control signal above neutral wells; activation, % at 25 µM; 340,000 tested, 0.99% active; AID 493131;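 active = mean activation above about 17%, with every replicate also reaching it, limit read from the data, passing the limit was not always enough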
CDK5 p35 inh: inhibitors of human CDK5/p35 kinase; Q00535+Q15078; Recombinant CDK5/p35, ADP-Glo luminescence, 60 min; inhibition, % at 10 µM; 330,000 tested, 0.01% active;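 active = highest replicate inhibition of at least 50% and at least 75% of replicates reaching 50%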
Target sequence (Q00535 whole entry, looked up): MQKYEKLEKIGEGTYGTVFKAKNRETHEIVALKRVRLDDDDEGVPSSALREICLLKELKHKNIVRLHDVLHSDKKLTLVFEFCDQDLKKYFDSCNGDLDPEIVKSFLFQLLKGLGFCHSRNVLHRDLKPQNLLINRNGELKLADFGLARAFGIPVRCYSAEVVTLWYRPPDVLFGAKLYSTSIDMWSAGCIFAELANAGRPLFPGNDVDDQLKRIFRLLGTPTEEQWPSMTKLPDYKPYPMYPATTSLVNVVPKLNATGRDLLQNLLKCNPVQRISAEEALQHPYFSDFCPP
Target sequence (Q15078 whole entry, looked up): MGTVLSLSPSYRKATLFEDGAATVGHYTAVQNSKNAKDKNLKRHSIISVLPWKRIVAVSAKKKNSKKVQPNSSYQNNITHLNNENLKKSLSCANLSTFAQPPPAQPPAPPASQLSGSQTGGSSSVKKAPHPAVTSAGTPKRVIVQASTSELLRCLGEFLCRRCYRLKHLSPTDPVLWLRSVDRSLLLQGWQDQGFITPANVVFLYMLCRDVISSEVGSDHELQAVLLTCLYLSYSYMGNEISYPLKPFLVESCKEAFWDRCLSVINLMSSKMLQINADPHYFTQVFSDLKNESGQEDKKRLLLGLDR
Rtt109 Vps75: blocks Candida albicans Rtt109/Vps75 acetyltransferase activity. Q5AAJ8. purified Rtt109/Vps75, ThioGlo CoA-SH fluorescence, 4 h. inhibition, % at 34.9 µM. 330,000 tested, 0.16% active;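 active = inhibition of at least 50% in every replicate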
SMARCA2 activ: SMARCA2 function activation, primary screen; activation, % at 9.1 µM; MG213 cells, MMTV-luciferase reporter, dexamethasone, overnight; 370,000 tested, 1% active; in the data active = activation above about 7.8%
esBAF inh: blocks esBAF chromatin remodeling in mouse ES cells | reporter increase, % at 12.5 µM | 350,000 tested, 2% active | Bmi1-luciferase knock-in reporter, 24 h; 100% = twice the neutral-well signal | AID 602393; in the data active = activation above about 40%;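 note: a rise in the Bmi1 reporter signal indicates esBAF inhibition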
SMARCA2 act conf: confirmation of SMARCA2 (BRM) function activators | shares compounds with SMARCA2 activ | 3,500 tested, 30% active | MG213 cells, MMTV-luciferase with dexamethasone, luminescence, overnight; MG213 cells expressing E1A, Rb sequestered; DMSO wells 0%, reference activator 100% | activation, % at 9.1 µM;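 active = activation above its plate's cutoff, the mean activation of tested wells plus 3 SD, cut at about 7.9% in these data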
GAL4-VP16 Luc: activates GAL4-VP16 luciferase, flagging SMARCA2 activator hits. shares compounds with SMARCA2 activ. HEK293 GAL4-VP16 pG5luc reporter, luciferase luminescence; scaled: DMSO wells 0%, SAHA wells 100%. activation, % at 9.1 µM. 3,500 tested, 41% active. AID 686939;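 active = activation above the solvent-only control well mean plus 3 SD, averaged across control plates, cut at about 5.2% in these data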
A number is an active result; . = inactive; / = not tested or not shown.

SMILES | Dyrk1A ADPGlo | dFosB activator | CDK5 p35 inh | Rtt109 Vps75 | SMARCA2 activ | esBAF inh | SMARCA2 act conf | GAL4-VP16 Luc
Cn1c(N)c(C(=O)N/N=C/c2ccccc2)sc1=S | / | . | . | . | . | / | / | /
CN(C)CCN1C(=O)c2cccc3cc([N+](=O)[O-])cc(c23)C1=O | . | 49 | . | . | 15 | / | 11 | 7.2
O=[N+]([O-])c1ccc(Sc2cccc3cccnc23)c([N+](=O)[O-])c1 | . | . | . | . | . | . | / | /
CO[C@@H]1CN(C)C(=O)c2ccc(NC(=O)C3CCC3)cc2OC[C@H](C)N(Cc2ccncc2)C[C@H]1C | / | / | / | / | / | . | / | /
COc1ccc(C(=O)NCCCN2CCCC2=O)cc1 | . | . | . | . | 8.0 | . | . | .
COc1cc(/C=C/c2nc3ccccc3c(=O)[nH]2)cc(OC)c1OC | . | . | . | . | . | . | / | /
Cc1cccc(-n2c(C)cc(C(=O)NC3CCCCC3)c2C)c1 | . | . | . | . | . | . | / | /
O=C(C[C@H]1CC[C@H]2[C@@H](COC[C@H](O)CN2C(=O)c2ccc(F)cc2)O1)N1CCOCC1 | / | / | / | / | / | . | / | /
C[C@@H]1CN([C@@H](C)CO)C(=O)Cc2cc(NC(=O)Nc3ccc(C(F)(F)F)cc3)ccc2O[C@H]1CN(C)S(C)(=O)=O | / | / | / | / | / | . | / | /
CN(CCO)c1c2c(nc3cc(-c4cccc(F)c4)nn13)CCCC2 | . | . | . | . | 13 | . | 11 | 18
COC(=O)c1sc2nc(CSc3nc4ccc(C)cc4[nH]3)[nH]c(=O)c2c1C | . | . | . | . | . | . | / | /
O=C(Cn1ncc(Cl)c(Cl)c1=O)c1ccc(Cl)cc1 | . | . | . | . | 20 | / | . | .
CN1C(=O)c2cc(NC(=O)c3ccc(F)cc3)ccc2OC[C@H]2O[C@H](CC(=O)N3CCOCC3)CC[C@H]21 | / | / | / | / | / | . | / | /
NC(=S)N/N=C/c1cn(-c2ccccc2)nc1-c1cccnc1 | . | . | . | . | 8.2 | / | . | .
O=C(NNC(=O)c1cc(-c2ccc(Cl)c(Cl)c2)nc2ccccc12)Nc1ccccc1 | . | . | . | . | . | / | / | /
CCOc1ccc(NC(=O)Nc2cccc(C(=O)O)c2)cc1 | . | . | . | . | 11 | . | . | 9.3
CC(C)NC(=O)N(C)C[C@H]1Oc2cc(C#CC(C)(C)O)ccc2S(=O)(=O)N([C@H](C)CO)C[C@H]1C | / | / | / | / | / | . | / | /
O=S(=O)(Nc1nc2ccccc2nc1N1CCc2ccccc2C1)c1ccc(Cl)cc1 | . | . | . | . | 9.0 | / | . | .
CN(C)c1ccc(Cl)c(NC(N)=S)c1 | / | / | / | / | 8.2 | . | . | .
COc1ccccc1C(=O)Nc1nsc(-c2ccccc2)n1 | . | . | . | . | 8.8 | 46 | 13 | 15
CN(C)CCCn1c2c3ccccc3ccc2c2oc(=O)c3ccccc3c21 | . | 73 | . | . | 12 | / | 54 | .
C[C@@H]1CN([C@@H](C)CO)C(=O)c2cc(NC(=O)Nc3cccc4ccccc34)ccc2O[C@@H](C)CCCCO[C@@H]1CN(C)S(=O)(=O)c1cn(C)cn1 | / | / | / | / | / | . | / | /
CCOC(=O)c1cn2nc(Oc3ccc(OC)cc3)ccc2n1 | . | . | . | . | . | . | / | /
Oc1ccc(-c2cc(-c3ccc(O)cc3)nc(-c3ccccc3)n2)cc1 | . | . | . | . | . | . | / | /
C=CCNc1oc(-c2cccc3ccccc23)nc1C#N | . | . | . | . | . | . | / | /
SMILES | Dyrk1A ADPGlo | dFosB activator | CDK5 p35 inh | Rtt109 Vps75 | SMARCA2 activ | esBAF inh | SMARCA2 act conf | GAL4-VP16 Luc
COc1cccc(NC(=O)CNC(=O)c2ccc(C)cc2)c1 | . | . | . | / | . | . | / | /
CCOc1cc(CNc2ccc(N3CCN(C(C)=O)CC3)cc2)cc(Br)c1OC | . | . | . | . | 8.6 | / | . | .
CCc1nc(SCc2cc(Cl)ccc2OC)n[nH]1 | . | . | . | / | 9.4 | . | . | .
O=C(Cn1ncc(Cl)c(Cl)c1=O)NCC1CCCCC1 | . | . | . | . | 13 | / | . | .
Cc1ccc(C(=O)Nc2cc(Cl)ccc2OC(=O)c2ccc(C)cc2)cc1 | / | / | / | / | 8.0 | / | . | 10
CCc1c(C)nc(Nc2nc(C)c3ccc(OC)cc3n2)[nH]c1=O | / | . | . | . | . | . | / | /
O=Cc1ccc(-n2cncn2)cc1 | . | . | . | / | . | / | / | /
C[C@H]1CN([C@@H](C)CO)C(=O)c2cc(NC(=O)NC3CCCCC3)ccc2O[C@@H]1CN(C)CC1CCCCC1 | / | / | / | / | / | . | / | /
COc1ccc(/C=C2\NC(=S)N(CC3CCCO3)C2=O)c(OC)c1C (configuration not stated) | . | . | . | . | . | . | / | /
CCC(=O)N1N=C(c2c(-c3ccccc3)c3cc(Cl)ccc3[nH]c2=O)CC1c1ccco1 (configuration not stated) | . | . | . | . | 10 | / | . | .
COc1ccc(Nc2nc(-c3cccs3)cs2)cc1 | / | / | / | / | . | / | / | /
O=C(NCC1CCCO1)c1ccccc1 (configuration not stated) | . | . | . | . | . | . | / | /
Oc1ccc(CCNc2c3ccccc3nc3ccccc23)cc1O | . | 71 | . | . | 8.4 | . | 25 | .
O/N=C\c1ccc(-c2ccccc2)o1 | . | . | . | . | 9.5 | 55 | . | .
C/C=C/c1ccc2c(c1)O[C@@H](CN(C)C(=O)CC)[C@H](C)CN([C@@H](C)CO)S2(=O)=O | / | / | / | / | / | . | / | /
Cc1nnc2c(N(C)S(=O)(=O)c3ccccc3)nc3ccccc3n12 | . | . | . | . | 8.2 | . | 9.0 | .
COc1ccc2nc(NC(C)=O)sc2c1 | . | . | . | . | . | . | / | /
Cc1ccc(NC(=S)N/N=C2\CC3CC=CC23)c(C)c1 (configuration not stated) | . | . | . | . | . | / | / | /
COc1ccc(OCc2cc(C(=O)N3C[C@@H](C)O[C@@H](C)C3)no2)c(Cl)c1 | . | . | . | . | 8.3 | 42 | . | .
Cc1ccc(C(=O)Cn2cncn2)cc1 | / | . | . | . | 10 | . | . | .
Fc1ccc(-c2nc(-c3cccs3)no2)cc1 | . | . | . | . | . | / | / | /
Cc1noc(C)c1-c1ccc(C(=O)Nc2ccccc2)c2occc12 | / | / | / | / | 12.0 | 57.1 | . | 16.1
COc1ccccc1Nc1nc(-c2cccs2)cs1 | . | . | . | . | 8.4 | 52 | . | 7.4
